Test results from PubChem BioAssay AID1159580 (chemical genetic matrix, 2015).
Several values for one entry are separate records, joined by “and”; a condition that tells them apart may be missing. Equal entries are not always repeated. Out of some 5,500 compounds screened, about 2,000 (36%) were called active. Another 18% or so got no clear call; they are omitted. No stated cut-off is given here; in the data, active means normalized growth mostly below about 0.91 (no sharp cut-off); inconclusive means no clear call, values can overlap the other calls; inactive means mostly above about 0.92. The list shows a part of the results.

Experiment: chemical genetic growth profiling, strain panel (AID 1159580);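 further: tested at 20 µM; growth read once vehicle control cultures reached saturation at 30 °C; 1 = growth at the plate median or of vehicle wells; lower values mean less growth of the strain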
Details: S. cerevisiae deletion strains, growth OD

Measured: normalized growth

CC(=O)O[C@H]1C[C@@H](OC(C)=O)C(C)(C)C2CC(=O)[C@]3(C)C(CC[C@@]4(C)[C@H](c5ccoc5)OC(=O)[C@H]5O[C@]543)[C@]21C (some centres not stated)
inactive: locus YAL021C, strain ccr4, active compounds read low 0.973 | locus YAL026C, strain drs2, active compounds read low 0.982 | locus YAL030W, strain snc1, active compounds read low 0.989 | locus YBL061C, strain skt5, active compounds read low 0.993 | locus YBR009C, strain hhf1, active compounds read low 0.99 | locus YBR021W, strain FUR4, active compounds read low 0.984 | locus YBR023C, strain chs3, active compounds read low 1.01 | locus YBR171W, strain sec66, active compounds read low 0.999 | locus YBR229C, strain ROT2, active compounds read low 0.999 | locus YBR231C, strain swc5, active compounds read low 1.01 | locus YBR279W, strain paf1, active compounds read low 0.969 | locus YCL011C, strain gbp2, active compounds read low 0.998 | locus YCL016C, strain dcc1, active compounds read low 0.997 | locus YCL029C, strain bik1, active compounds read low 1.01 | locus YCL061C, strain MRC1, active compounds read low 0.99 | locus YCL069W, strain vba3, active compounds read low 0.99 | locus YCR088W, strain abp1, active compounds read low 0.988 | locus YDL005C, strain med2, active compounds read low 0.985 | locus YDL035C, strain GPR1, active compounds read low 0.982 | locus YDL040C, strain nat1, active compounds read low 0.999 | locus YDL074C, strain BRE1, active compounds read low 0.981 | locus YDL101C, strain DUN1, active compounds read low 1.02 | locus YDL185W, strain tfp1, active compounds read low 0.998 | locus YDL192W, strain arf1, active compounds read low 1 | locus YDR001C, strain nth1, active compounds read low 0.976 | locus YDR069C, strain doa4, active compounds read low 0.989 | locus YDR101C, strain arx1, active compounds read low 0.997 | locus YDR137W, strain rgp1, active compounds read low 0.974 | locus YDR159W, strain sac3, active compounds read low 0.973 | locus YDR162C, strain NBP2, active compounds read low 1 | locus YDR195W, strain ref2 0.94 | locus YDR297W, strain sur2, active compounds read low 0.988 | locus YDR318W, strain mcm21, active compounds read low 1.01 | locus YDR334W, strain swr1, active compounds read low 0.983 | locus YDR335W, strain msn5, active compounds read low 0.98 | locus YDR388W, active compounds read low 1.01 | locus YDR392W, strain spt3, active compounds read low 0.997 | locus YDR502C, strain sam2, active compounds read low 1.03 | locus YEL003W, strain gim4, active compounds read low 0.991 | locus YEL037C, strain rad23, active compounds read low 0.988 | locus YEL061C, strain CIN8 (second series), active compounds read low 0.994 | locus YER015W, strain faa2, active compounds read low 0.994 | locus YER016W, strain bim1, active compounds read low 0.991 | locus YER110C, active compounds read low 1.02 | locus YER111C, strain swi4, active compounds read low 1 | locus YER155C, strain BEM2 (second series), active compounds read low 0.992 | locus YER155C, strain BEM2, active compounds read low 1.01 | locus YER167W, strain BCK2, active compounds read low 0.997 | locus YFR010W, strain ubp6, active compounds read low 0.981 | locus YGL078C, strain dbp3, active compounds read low 1.03 | locus YGL086W, strain mad1, active compounds read low 1.01 | locus YGL167C, strain pmr1, active compounds read low 0.997 | locus YGL173C, strain kem1, active compounds read low 0.99 | locus YGL227W, strain vid30, active compounds read low 0.993 | locus YGL240W, strain doc1, active compounds read low 1.01 | locus YGL248W, strain PDE1, active compounds read low 1 | locus YGL253W, strain hxk2, active compounds read low 0.988 | locus YGR078C, strain PAC10, active compounds read low 1.02 | locus YGR135W, strain pre9, active compounds read low 1.06 | locus YGR252W, strain gcn5, active compounds read low 0.994 | locus YHR013C, strain ard1, active compounds read low 0.998 | locus YHR027C, strain rpn1, active compounds read low 0.994 | locus YHR030C, strain SLT2, active compounds read low 0.969 | locus YHR079C, strain IRE1 (second series), active compounds read low 1.02 | locus YHR079C, strain IRE1, active compounds read low 0.966 | locus YHR094C, strain hxt1, active compounds read low 1.02 | locus YHR129C, strain ARP1, active compounds read low 1.01 | locus YHR142W, strain chs7, active compounds read low 1.01 | locus YHR200W, strain rpn10, active compounds read low 1.02 | locus YIL066C, strain RNR3, active compounds read low 0.998 | locus YIL073C, strain SPO22, active compounds read low 1.32 | locus YIL125W, strain kgd1, active compounds read low 1.01 | locus YIR030C, strain dcg1, active compounds read low 1.01 | locus YJL092W, strain hpr5, active compounds read low 0.994 | locus YJL095W, strain BCK1 (second series), active compounds read low 0.996 | locus YJL095W, strain BCK1, active compounds read low 1.04 and 0.973 | locus YJL115W, strain asf1, active compounds read low 0.973 | locus YJL129C, strain trk1, active compounds read low 0.991 | locus YJL134W, strain LCB3, active compounds read low 1 | locus YJL154C, strain vps35, active compounds read low 0.986 | locus YJL164C, strain tpk1, active compounds read low 0.994 | locus YJL166W, strain qcr8, active compounds read low 0.993 | locus YJL168C, strain set2, active compounds read low 1.01 | locus YJL187C, strain SWE1 (second series), active compounds read low 1.02 | locus YJL187C, strain SWE1, active compounds read low 0.988 | locus YJR043C, strain POL32, active compounds read low 0.958 | locus YJR066W, strain TOR1, active compounds read low 0.915
